Most compounds without a hit are left out; they make up all but 4% or so of the library.
HIF-2a block = inhibitors of HIF-2a | 786-0 RCC cells HIF-2a reporter, luciferase luminescence, overnight | inhibition, % at 18.8 µM | 0.72% of 360,000 active | AID 624352;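 active means inhibition of the luminescence signal of 40% or more relative to plate controls, in a single-dose primary screen at 18.75 µM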
CF NFkB block = inhibitors of cystic fibrosis induced NF-kB; KKLEB NF-kB-GFP reporter, PAF-induced, GFP fluorescence overnight; inhibition, % at 5 µM; 0.86% of 360,000 active;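 active means at least 50% inhibition at 5 µM, scaled per plate between neutral and stimulator controls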;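 further: PAF is a Pseudomonas aeruginosa culture filtrate used as stimulus; plate controls were PAF-stimulated DMSO wells for no effect and unstimulated DMSO wells for full effect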
Peg3 prom inh = inhibitors of Peg3 promoter; HeLa PEG-Prom luciferase reporter, luminescence, overnight; 1.7% of 360,000 active; inhibition, % at 20 µM; AID 588405;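 active means inhibition of at least 50% at 20 µM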
KKLEB cytotox = counter-screen for CF NF-kB inhibitors: cytotoxicity; KKLEB CF airway cells viability, ATPlite luminescence, overnight; hits give low values; cells stimulated with P. aeruginosa culture filtrate; activity change (cytotoxicity), % at 5 µM; 0.36% of 360,000 active; AID 602141;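 active means corrected activity change at or below -50% at 5 µM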
TWEAK-Fn14 inh = blocks TWEAK-Fn14 interaction in a reporter cell assay | inhibition, % at 10 µM | TWEAK-stimulated Fn14 reporter cells, luciferase luminescence, 8 h | 2% of 360,000 active | AID 1159606; in the data active means inhibition above about 50%
TROY signal inh = TROY signaling inhibition | Q293 LMP1-TROYcd NF-kB luciferase reporter, 4 h | inhibition, % at 10 µM | 0.98% of 360,000 active;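 active means compounds whose plate-normalised and pattern-corrected inhibition of the luciferase reporter signal at the single screening dose is 50% or more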
An asterisk follows results filed as active.

SMILES	HIF-2a block	CF NFkB block	Peg3 prom inh	KKLEB cytotox	TWEAK-Fn14 inh	TROY signal inh
CCOC(=O)Cn1c(O)c(N=NC(=O)OC)c2ccccc21	23.1	-17.1	15.2	14.8	-11.4	-4.2
COc1ccc(C(=O)/C(C#N)=N/Nc2cccc([N+](=O)[O-])c2)cc1	-66.9	54.1*	29.0	-47.2	60.0*	59.3*
CC(NCC(O)COCc1ccc(Cl)cc1)c1ccccc1 (stereo not drawn)	11.8	24.5	-8.7	-6.7	18.0	-1.6
O=c1c2c(nc3cc(-c4ccc(Cl)cc4)[nH]n13)CCS2	-130.7	-37.9	-210.6	12.1	73.2*	-17.4
O=C(CN1C(=O)CCC1=O)Nc1nc(-c2ccccn2)cs1	9.9	-30.2	5.1	-5.3	12.1	0.9
Cn1cc([N+](=O)[O-])c(C(=O)Nc2ccc(Br)cn2)n1	-437.9	16.2	14.8	9.6	-9.0	4.3
O=C1c2ccccc2C(Nc2ccc(S(=O)(=O)N3CCCCC3)cc2)N1Cc1ccco1 (stereo not drawn)	9.4	4.2	-2.1	-4.6	3.8	-4.5
O=C(Nc1nc2ccccc2s1)c1ccccc1	-164.5	-18.6	-167.8	-19.0	50.3*	0.7
CCC(=O)Nc1ccc(C(=O)NNC(=O)COc2cc(C)ccc2C)cc1	18.7	3.2	9.9	1.5	-9.6	-3.8
CCOc1cccc(C(=O)Nc2ccccc2OC(F)F)c1	-80.7	5.4	-38.9	-3.1	-12.9	-23.2
Cc1cccc(N2C(=O)C(Oc3ccc(Cl)cc3Cl)C2C(=O)O)c1C (stereo not drawn)	26.8	-7.9	6.8	27.8	18.5	5.5
COc1ccc(NC(=S)Nc2cccc3ccccc23)cc1OC	-108.9	-9.2	-28.8	9.5	94.5*	30.7
O=C1COc2ccc(C(=O)COC(=O)c3c(F)cccc3Cl)cc2N1	-11.5	22.5	-11.9	-13.6	-10.2	-40.5
COc1cccc(COC(=O)C2CCN(C(=O)c3ccccc3C)CC2)c1OC	14.0	-8.3	-0.9	-7.0	-28.4	23.8
CC(=O)c1ccc(-n2c(CCC(=O)O)ccc2-c2ccc(C)cc2)cc1	-3.9	-18.9	-1.5	5.1	19.0	-33.2
COc1cccc(/C=C2\SC(=S)N(CCCC(=O)NC3=NCCS3)C2=O)c1	86.8*	-14.4	29.1	-2.1	28.3	42.1
CC(C)OC(=O)c1ccc(NCc2cc(O)ccc2O)cc1	34.6	71.8*	46.3	-9.4	101.1*	16.3
CCCc1[nH]nc2c1C(C1CCCCC1)C(C#N)=C(N)O2 (stereo not drawn)	29.4	11.0	38.2	-7.7	54.7*	6.6
CCS(=O)(=O)Nc1ccc(C(=O)CC2(O)C(=O)Nc3ccc(Br)cc32)cc1 (stereo not drawn)	3.9	-9.1	2.0	5.2	1.5	-5.4
O=[N+]([O-])c1ccc(-c2nc(-c3cccs3)c(-c3cccs3)[nH]2)cc1	-13.8	2.5	43.5	-3.6	78.7*	66.1*
O[C@H]1CN(CC2CCCCC2)[C@@H](c2ccc(Cl)cc2)C[C@@H]1n1cc(C2CC2)nn1	-28.9	9.5	2.5	16.4	29.6	51.8*
COC(=O)C(C#N)C(=C1C(=O)CC(C)(C)CC1=O)c1ccc(O)cc1 (stereo not drawn)	-1.4	-6.5	4.0	-50.0*	-1.7	10.2
Cc1ccc(N/C=C/C(=O)c2cccs2)cc1	-34.9	-30.4	15.0	-53.6*	81.0*	55.2*
CC(C)(C)NC(=O)C[C@H]1C[C@H](C(=O)N2CCCCC2)[C@@]2(CCc3ccccc3)c3[nH]c4cc(-c5ccco5)ccc4c3CCN2C1=O	0.7	13.2	16.0	6.9	2.8	3.4
COc1ccccc1-c1ccc(C(=O)O)o1	-84.1	6.5	-104.9	-0.6	-12.1	-67.7
SMILES	HIF-2a block	CF NFkB block	Peg3 prom inh	KKLEB cytotox	TWEAK-Fn14 inh	TROY signal inh
Cc1ccc(C(NC(=O)NCCCN2CCOCC2)=C(Cl)Cl)cc1F	19.2	0.2	20.3	1.9	29.0	-11.6
CC(=O)c1ccc(NS(=O)(=O)Cc2ccc(Cl)cc2)cc1	-4.8	1.3	-5.5	-6.3	36.7	63.2*
O=C1c2ccccc2-c2nnc(-c3ccc(O)cc3)cc21	-181.4	8.9	-153.0	-4.0	8.6	-18.8
CC(C)(C)[C@@H]1C=C(C(N)=O)O[C@H](OCCCCO)C1	9.4	-5.5	9.8	10.6	-8.0	11.8
C/C(=C\c1ccc(Br)cc1)C(=O)c1c(C)cc(C)[nH]c1=O	22.3	6.4	4.7	7.9	52.0*	45.1
COc1ccc(-c2cc(C(=O)Nc3cccc(O)c3)no2)cc1	-59.6	-2.3	-123.4	-41.7	66.8*	30.5
